From PubChem
JMJD2A Tudor – inhibitors of human JMJD2A Tudor domain. AlphaScreen JMJD2A-Tudor / H3K4me3 peptide binding. Potency, µM (series often up to 114 µM), most hits filed as inhibitors. 390,000 compounds, 4.4% hits; further: nearly all actives have a fitted effect of over 50% in size
Target sequence (O75164 whole entry, looked up, the tested form may be a part): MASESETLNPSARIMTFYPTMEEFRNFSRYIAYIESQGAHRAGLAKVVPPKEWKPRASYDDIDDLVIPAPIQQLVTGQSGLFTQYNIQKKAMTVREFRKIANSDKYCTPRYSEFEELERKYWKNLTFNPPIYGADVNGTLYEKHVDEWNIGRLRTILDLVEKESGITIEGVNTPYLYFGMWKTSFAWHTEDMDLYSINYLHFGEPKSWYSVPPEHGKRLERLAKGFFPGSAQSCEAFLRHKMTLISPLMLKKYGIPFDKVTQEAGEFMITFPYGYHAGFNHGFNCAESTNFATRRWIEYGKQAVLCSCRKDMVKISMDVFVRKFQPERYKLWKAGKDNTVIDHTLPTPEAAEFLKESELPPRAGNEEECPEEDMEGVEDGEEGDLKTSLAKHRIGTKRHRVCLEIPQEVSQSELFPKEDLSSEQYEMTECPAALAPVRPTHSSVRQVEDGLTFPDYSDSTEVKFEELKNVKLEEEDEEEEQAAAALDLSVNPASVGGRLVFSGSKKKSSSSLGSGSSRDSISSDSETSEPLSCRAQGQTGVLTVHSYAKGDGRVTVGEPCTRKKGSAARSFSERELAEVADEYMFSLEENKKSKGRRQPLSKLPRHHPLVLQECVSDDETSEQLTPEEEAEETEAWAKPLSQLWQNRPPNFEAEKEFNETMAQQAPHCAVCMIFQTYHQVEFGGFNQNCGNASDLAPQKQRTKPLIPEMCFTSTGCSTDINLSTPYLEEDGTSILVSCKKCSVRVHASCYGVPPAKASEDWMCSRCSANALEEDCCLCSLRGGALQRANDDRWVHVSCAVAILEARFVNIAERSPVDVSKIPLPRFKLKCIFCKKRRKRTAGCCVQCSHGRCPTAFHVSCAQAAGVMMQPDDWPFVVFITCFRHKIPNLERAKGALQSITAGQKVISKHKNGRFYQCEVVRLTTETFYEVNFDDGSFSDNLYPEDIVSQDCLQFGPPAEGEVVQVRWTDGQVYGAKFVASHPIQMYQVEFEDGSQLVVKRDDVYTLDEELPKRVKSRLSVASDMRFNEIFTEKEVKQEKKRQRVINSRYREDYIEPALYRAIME
BAZ2B inh – inhibitors of human BAZ2B bromodomain; Q9UIF8; AlphaScreen BAZ2B-H3K14Ac peptide displacement; Potency, µM (top dose mostly 114 µM), most hits filed as inhibitors; 360,000 compounds, 4.4% hits; AID 504333; further: nearly all actives have a fitted effect of over 60% in size
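AlphaScreen displacement: compounds (up to 110uM) incubated 30 min at room temperature with a preformed 50 nM BAZ2B/50 nM biotinylated H3K14Ac peptide complex in PBS pH 7.4 with Tween-20. Donor and acceptor beads at 10 ug/mL final added, 20 min light-protected before reading.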
PLK1 PBD inh – PLK1 (human) polo-box domain binding inhibition. P53350. Plk1 PBD binding of FITC phosphopeptide, fluorescence polarization. Potency, µM, usual class: inhibitors. 360,000 compounds, 2.8% hits; further: series mostly up to about 57 µM; nearly all actives have a fitted effect of over 65% in size
VDR inh – vitamin D3 receptor (human) inhibition; Potency, µM, most hits filed as inhibitors; AID 504847; VDR-SRC2-3 peptide fluorescence polarization, 2 h; P11473; 400,000 compounds, 0.93% hits
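The screen uses fluorescence polarization to detect compounds that interfere with recruitment of the SRC2-3 coactivator peptide to VDR; plates are read after 2 h at room temperature.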
HP1b chromo inh – blocks HP1-beta chromodomain binding to methylated histone tails. P83916. AlphaScreen HP1-beta / biotin-H3K9me3 peptide binding. Potency, µM (top dose mostly 114 µM), hits mostly inhibitors. 390,000 compounds, 0.56% hits. AID 540317; further: nearly all actives have a fitted effect of over 70% in size
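AlphaScreen: HP1-beta (50 nM) preformed 30 min with biotin-H3(1-18)K9me3 peptide (50 nM) in PBS pH 7.4, 0.01% Tween-20. Compound added for 30 min at RT, then streptavidin donor/nickel chelate acceptor beads (10 ug/mL) for 30 min.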
L3MBTL1 inh – blocks human L3MBTL1; AlphaScreen L3MBTL1–H3K9me1 peptide binding; 230,000 compounds, 0.66% hits; Potency, µM (titrated, usually from 57.1 µM), most hits filed as inhibitors; Q9Y468; further: nearly all actives have a fitted effect of over 60% in size
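L3MBTL1 (50 nM) pre-complexed 30 min with biotinylated H3(1-15)K9me1 peptide (75 nM), then compounds added for 30 min at room temperature; AlphaScreen streptavidin donor/nickel chelate acceptor beads (10 ug/mL final) read after 30 min dark incubation.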
Hits are given with their value; i = inactive; ? = inconclusive; nt = not tested or not shown; ! = a repeat was not active; [ ] = dose if it differs, or a comment. Rows were chosen to be rich in hits. Some 6.9% of all compounds tested hit in one or more screens of this group. The call rests on the fitted dose curve; in most records, active means well fitted curve in the direction sought with a large enough effect; inconclusive means small, poorly fitted or top-dose-only effect, or another doubt; inactive means no such curve, though single readings can be large; an effect the other way counts as inactive or inconclusive.

SMILES	JMJD2A Tudor	BAZ2B inh	PLK1 PBD inh	VDR inh	HP1b chromo inh	L3MBTL1 inh
Cc1ccccc1C(=O)Nc1cccc(OCc2cc(=O)n3cccc(C)c3n2)c1	i	i	nt	i	i	nt
COc1ccc(-c2cc(C(=O)OCC(=O)N(C)C)c3ccccc3n2)cc1	i	i	i	i	i	i
CN(C)C(CNc1ccc(S(C)(=O)=O)cc1[N+](=O)[O-])c1ccccc1 (stereo unspecified)	i	?	i	i	i	nt
O=C1CCCC2=C1C(c1ccccc1)CC(=O)N2c1ccc(F)cc1F (stereo unspecified)	?	i	i	i	i	i
CCn1ncc(Br)c1C(=O)Nc1ccccc1OC	56µM	i	21µM	i	i	nt
COc1ccc(C(=O)Oc2c(CN3CCOCC3)cc(Cl)c3cccnc23)cc1	?	50µM	i	i	i	nt
CCCOc1nc(C)cc(COC)c1C(N)=O	i	i	i	i	i	nt
COc1ccc(CCN(C)C2CCCN(S(=O)(=O)c3ccccc3)C2)cc1OC (stereo unspecified)	i	?	i	i	i	i
NCCS	i	i	?	22µM	?	i
CN1CCc2cccc3c2[C@H]1Cc1ccc(O)c(O)c1-3	8.9µM	?	38µM!	35µM!	14µM	?
O=C(COc1ccccc1)NCCc1csc(-c2cccc(F)c2)n1	i	i	nt	i	i	nt
N#C/C(=C\c1ccc(C#N)cc1)C(=O)c1ccccc1	i	i	4.7µM	79µM	i	i
Cc1noc(C)c1COc1ccccc1C(=O)NCc1ccco1	i	i	i	i	i	i
O=C1c2ccccc2-c2onc3c(Br)cc(NC4CCCCC4)c1c23	i	i	nt	i	i	nt
COc1cc(N=Cc2c(CO)cnc(C)c2O)cc(OC)c1OC	?	i	i	i	i	i
CC1CCN(CC(=O)Nc2ccc(N3CCCCCC3)cc2)CC1	20µM	20µM	i	i	22µM	?
O=C(/C(=C/O)N=Nc1ccccc1)c1ccco1	?	?	i	i	?	i
NC(=O)c1ccc[n+]([C@H]2O[C@@H](COP(=O)([O-])OP(=O)(O)OC[C@H]3O[C@@H](n4cnc5c(N)ncnc54)[C@H](O)[C@@H]3O)[C@H](O)[C@@H]2O)c1	79µM	35µM	i	?	i	i
c1ccc2cc(OCCOCCOc3ccc4ccccc4c3)ccc2c1	i	i	i	i	i	i
Cc1ccc(-n2nc(CO)c(C(=O)NCCc3ccccc3)n2)cc1C	i	i	nt	i	i	nt
Cc1ccc(S(=O)(=O)CCN2CCC(n3cccc3)CC2)cc1	i	39.8µM	i	i	i	i
O=S(=O)(NCC(c1ccc2c(c1)OCO2)N1CCOCC1)c1ccccc1 (stereo unspecified)	i	i	i	i	i	i
CCOc1cc(/C=N/NC(=O)CN2CCCCC2)ccc1OCc1ccc(Cl)cc1	?	50µM	i	i	i	i
O=C(c1csnn1)N1CCC2(CC1)CCN(c1ccncc1)CC2	nt	nt	nt	i	nt	nt
COc1ccc(C(CCN2CCCC(C)C2)c2c(O)cc(OC)cc2OC)cc1 (stereo unspecified)	i	nt	nt	i	i	nt
SMILES	JMJD2A Tudor	BAZ2B inh	PLK1 PBD inh	VDR inh	HP1b chromo inh	L3MBTL1 inh
COc1ccc(C(=O)Nc2cc([N+](=O)[O-])ccc2N2CCCC2)cc1	i	i	i	i	i	i
COCCCn1c(=O)/c(=C\c2cccc(OC)c2OC)s/c1=C(/C#N)C(=O)Nc1ccc(C(=O)O)cc1	i[11.4 µM]	45µM	i	i	i	i
Cc1ccc(OC/C(=N\O)C(C)(C)C)c([N+](=O)[O-])c1	i	i	i	i	i	i
COc1ccc(CNc2ccc3c(c2)ncn3C)cc1OC	i	i	i	i	i	i
O=C(CCSCc1cccc(F)c1)NCc1ccc(F)cc1	?	i	7.52µM	?	i	nt
N/C(=N\OC(=O)Cc1ccccc1)c1ccccn1	i[11.4 µM]	i	12µM	i	?	i
CC(=O)Nc1ccc(S(=O)(=O)NNC(=O)COc2ccc(C(C)(C)C)cc2)cc1	?	i	26.7µM	i	i	i
COC(=O)c1sc(S(=O)(=O)Nc2c(C)nn(C)c2C)c(C(=O)OC)c1C	i	i	i	i	i	?
Nc1nnnn1CC(=O)N/N=C/c1cc([N+](=O)[O-])ccc1O	20µM	i	i	i	i	0.16µM
CSc1nc(=NC(C)=O)ss1	31.6µM	?	7.94µM	?	?	i[11.4 µM]
COc1cccc(-c2nc3c(C#N)c[nH]n3c2NC2CCCC2)c1OC	i	i	nt	i	i	nt
O=C(Nc1cc(Cl)ccc1-n1cncn1)c1cc(F)c(F)c(F)c1F	i	i	i	?	i	i
Cc1cc(=O)oc2cc(NC(=O)Cc3ccccc3)ccc12	i	i	i	i	i	nt
O=C(Nc1nccs1)c1ccc2nccnc2c1	79.4µM	i	i	i	i	i
O=C1CC(c2ccccc2)CC(=O)C1Sc1ccc(Cl)cc1 (stereo unspecified)	i	i	21µM	?	i	i
CN1CCc2cc(NC(=O)Nc3cccnc3)ccc21	nt	nt	nt	i	nt	nt
Cc1cccc(COc2ccccc2C(=O)NC2CCC(O)CC2)c1 (stereo unspecified)	i	i	i	i	i	i
CCOC(=O)c1ccc(NC(=O)CCc2c(C)nc3nc[nH]n3c2=O)cc1	i	56.2µM	nt	i	i	nt
NS(=O)(=O)c1ccc(NC(=O)c2ccc3c(c2)OCO3)cc1	i	i	i	i	i	nt
CC(OC(=O)CNC(=O)c1ccco1)C(=O)N(C)c1ccccc1 (stereo unspecified)	i	i	27µM	i	i	i
Cc1cnc(CNC(=O)C2(C)CCCN2CC(C)C)cn1 (stereo unspecified)	nt	nt	i	nt	nt	nt
CCCCCCCCN1C(=O)[C@H](CC(=O)NCc2cccs2)C[C@@]2(C(=O)OC)CC(C)(C)CC=C12	nt	nt	i	nt	nt	nt
O=[N+]([O-])CC(=Nc1ccc(Cl)cc1)N/N=C\c1oc(O)c2ccccc12	?	?	17µM	?	i	nt
CCC1CN(C(=O)N2CCC(C(=O)NCCc3ccccc3C)CC2)c2ccccc2O1 (stereo unspecified)	i	79.4µM	nt	i	i	nt
Cc1ccc(S(=O)(=O)N2CCN(c3nc(-c4ccco4)nc4ccccc34)CC2)cc1	i	nt	nt	nt	nt	nt
SMILES	JMJD2A Tudor	BAZ2B inh	PLK1 PBD inh	VDR inh	HP1b chromo inh	L3MBTL1 inh
O=C(CNc1ccccc1)N/N=C/c1ccc2c(c1)OCO2	?	i	24µM	i	i	i
OC(CN1CCN(c2cccc(C(F)(F)F)c2)CC1)c1c[nH]c2ccccc12 (stereo unspecified)	?	?	i	i	i	i
Cc1nnc(SCC(=O)Nc2ccc([N+](=O)[O-])cc2)n1CC1CCCO1 (stereo unspecified)	i	i	i	i	i	nt
COc1ccccc1C(=O)Nc1c(C(=O)N(CCN(C)C)Cc2ccco2)oc2ccccc12	45µM	?	i	i	i	nt
Cc1cccc(-c2sc(Nc3ccccc3)n[n+]2-c2ccccc2)c1	79.4µM	50.1µM	?	i	i	i
COc1ccc(CNCc2ccncc2)cc1OC	i	i	i	i	i	i
COc1ccc(-c2nc3cnc(N4CCNCC4)nc3n(-c3ccccc3)c2=O)cc1	nt	nt	nt	i	nt	nt
CCOC(=O)C1CCCN(C(=O)Cn2ncc3c(C)n(Cc4ccccc4F)c(C)c3c2=O)C1 (stereo unspecified)	i	?	nt	i	i	nt
